Reference: the supplement of paper PMC12350171
Counter-ions that a name gives are not always drawn.

How the values were obtained:
Settings in all cases: 20 µM
[1] = system: Haemophilus parainfluenzae; assay: growth AUC normalised to DMSO control (fraction of control); higher = less growth inhibition, active = hit call of the paper
Method in brief: (§1)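 Hemin and NAD were added to the medium for Haemophilus parainfluenzae. All pathogens, after two anaerobic passages, were inoculated at a starting OD578 of 0.01 into pre-reduced mGAM plates with 20 μM compound and 1% DMSO under breathable seals, and OD578 was read hourly for 24 h in three biological replicates. AUC of each growth curve was obtained with the trapezoidal rule up to the exponential-to-stationary transition and normalised to DMSO controls from the same plate.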

[2] = system: Salmonella enterica typhimurium; assay: as above
Method in brief: as §1

Shigella flexneri = assay: as above
Method in brief: as §1

Vibrio cholerae = assay: as above
Method in brief: as §1

[3] = system: Yersinia pseudotuberculosis; assay: as above
Method in brief: as §1

P. vulgatus RND KO = assay: growth AUC normalised to DMSO control (median) (fraction of control); higher = less growth inhibition, active = hit call of the paper
Method in brief: (§2)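 Each strain went through two overnight passages under anaerobic conditions before growth in mGAM in 96-well plates, starting at OD578 0.01, with each compound from the approved-drug library at 20 μM and 1% DMSO. Inside an anaerobic incubator, OD578 was recorded every hour for 24 h. Growth curves were cut off at entry into stationary phase, and the area under the curve was calculated by the trapezoidal rule and normalised to vehicle wells on the same plate. Reported values are medians of three biological replicates.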

P. vulgatus WT = assay: as above
Method in brief: as §2

[4] = system: S. enterica typhimurium WT; assay: as above
Method in brief: as §2

[5] = system: S. enterica typhimurium tolC KO; assay: as above
Method in brief: as §2

Measured: growth AUC normalised to DMSO control
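For growth AUC normalised to DMSO control (median) in this document: active when median AUC fell below 0.1.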

CC1C=CC=CCCC=CC=CC=CC=CC(OC2OC(C)C(O)C(N)C2O)CC2OC(O)(CC(O)C(O)CCC(O)CC(O)CC(O)CC(=O)OC(C)C(C)C1O)CC(O)C2C(=O)O (centres undefined) [Nystatine]
inactive: [1] 0.988 | [2] 0.992 | Shigella flexneri 0.959 | Vibrio cholerae 0.994 | [3] 0.989 | P. vulgatus RND KO 0.988 | P. vulgatus WT 0.996 | [4] 0.997 | [5] 1

C[C@]12COC(=O)C[C@@H]1CC[C@@H]1[C@@H]2CC[C@@]2(C)[C@H]1CC[C@]2(C)O [Oxandrolone]
inactive: [1] 0.995 | [2] 1.01 | Shigella flexneri 1 | Vibrio cholerae 1 | [3] 0.963 | P. vulgatus RND KO 1.03 | P. vulgatus WT 1.05 | [4] 1.01 | [5] 0.991

O=C(CCCN1CCC(n2c(=O)[nH]c3ccccc32)CC1)c1ccc(F)cc1 [Benperidol]
inactive: [1] 1.03 | [2] 0.981 | Shigella flexneri 0.998 | Vibrio cholerae 0.998 | [3] 0.975 | P. vulgatus RND KO 1.01 | P. vulgatus WT 1.02 | [4] 0.993 | [5] 0.956

C#CCN(C)[C@H](C)Cc1ccccc1 [Selegiline hydrochloride]
inactive: [1] 0.985 | [2] 1.02 | Shigella flexneri 1.05 | Vibrio cholerae 1.01 | [3] 1.03 | P. vulgatus RND KO 1.03 | P. vulgatus WT 1.05 | [4] 1 | [5] 1.01

COc1ccc(Cc2nccc3cc(OC)c(OC)cc23)cc1OC [Papaverine hydrochloride]
inactive: [1] 0.976 | [2] 1 | Shigella flexneri 0.971 | Vibrio cholerae 0.944 | [3] 0.997 | P. vulgatus RND KO 0.997 | P. vulgatus WT 1.01 | [4] 1.01 | [5] 0.976

O=[N+]([O-])O[C@@H]1CO[C@H]2[C@@H]1OC[C@@H]2O [Isosorbide mononitrate]
inactive: [1] 1.05 | [2] 1.01 | Shigella flexneri 1.03 | Vibrio cholerae 1.02 | [3] 1 | P. vulgatus RND KO 0.946 | P. vulgatus WT 0.958 | [4] 1 | [5] 0.99

O=C(NCNC(=O)NC1C(=O)NC(=O)N1CO)NC1C(=O)NC(=O)N1CO (centres undefined) [Imidurea]
inactive: [1] 0.992 | [2] 1 | Shigella flexneri 0.995 | Vibrio cholerae 1.01 | [3] 1 | P. vulgatus RND KO 0.991 | P. vulgatus WT 1.01 | [4] 0.998 | [5] 0.996

CC(O)(CS(=O)(=O)c1ccc(F)cc1)C(=O)Nc1ccc(C#N)c(C(F)(F)F)c1 (centres undefined) [Bicalutamide]
inactive: [1] 1.12 | [2] 1.05 | Shigella flexneri 1.08 | Vibrio cholerae 1.1 | [3] 1.01 | P. vulgatus RND KO 0.982 | P. vulgatus WT 0.988 | [4] 1.01 | [5] 0.954

OC(c1ccccc1)(c1ccccc1)C1CCNCC1 [Azacyclonol]
inactive: [1] 0.982 | [2] 0.999 | Shigella flexneri 0.988 | Vibrio cholerae 0.967 | [3] 1 | P. vulgatus RND KO 1 | P. vulgatus WT 1.03 | [4] 1.01 | [5] 0.99

CN1C(=O)CCS(=O)(=O)C1c1ccc(Cl)cc1 (centres undefined) [Chlormezanone]
inactive: [1] 1.02 | [2] 1 | Shigella flexneri 0.992 | Vibrio cholerae 1.01 | [3] 0.995 | P. vulgatus RND KO 1.03 | P. vulgatus WT 1.02 | [4] 1 | [5] 1

C=C1CC[C@@]2(O)[C@H]3Cc4ccc(O)c5c4[C@@]2(CCN3CC2CC2)[C@H]1O5 [Nalmefene hydrochloride]
inactive: [1] 0.969 | [2] 1.01 | Shigella flexneri 1.03 | Vibrio cholerae 1.02 | [3] 1.03 | P. vulgatus RND KO 1 | P. vulgatus WT 1.03 | [4] 1 | [5] 1.01

CCN(C(C)=O)c1cccc(-c2ccnc3c(C#N)cnn23)c1 [Zaleplon]
inactive: [1] 0.975 | [2] 0.978 | Shigella flexneri 0.954 | Vibrio cholerae 0.97 | [3] 1 | P. vulgatus RND KO 1 | P. vulgatus WT 1 | [4] 1 | [5] 0.992

CO[C@]12C[C@@H](COC(=O)c3cncc(Br)c3)CN(C)[C@@H]1Cc1cn(C)c3cccc2c13 [Nicergoline]
inactive: [1] 1.03 | [2] 1.01 | Shigella flexneri 1 | Vibrio cholerae 0.996 | [3] 1 | P. vulgatus RND KO 0.933 | P. vulgatus WT 0.948 | [4] 1 | [5] 0.942

CC(=O)O[C@H]1C[C@@H]2CC[C@@H]3[C@H](CC[C@@]4(C)[C@H]3C[C@H]([N+]3(C)CCCCC3)[C@@H]4OC(C)=O)[C@@]2(C)C[C@@H]1[N+]1(C)CCCCC1 [Pancuronium bromide]
inactive: [1] 1.04 | [2] 1.01 | Shigella flexneri 1.05 | Vibrio cholerae 1.04 | [3] 1 | P. vulgatus RND KO 1.01 | P. vulgatus WT 1.04 | [4] 1.03 | [5] 1.01

C[C@]12CC[C@H]3[C@@H](CCC4=CC(=O)CC[C@@H]43)[C@@H]1CC[C@@H]2O [Nandrolone]
inactive: [1] 1.99 | [2] 0.995 | Shigella flexneri 0.981 | Vibrio cholerae 0.967 | [3] 0.981 | P. vulgatus RND KO 0.999 | P. vulgatus WT 1.03 | [4] 1.01 | [5] 0.981

CCN(CC)C(C)C(=O)c1ccccc1 (centres undefined) [Amfepramone hydrochloride]
inactive: [1] 0.998 | [2] 0.995 | Shigella flexneri 0.982 | Vibrio cholerae 0.999 | [3] 1.02 | P. vulgatus RND KO 1.01 | P. vulgatus WT 1.01 | [4] 1.01 | [5] 0.988
